Screening results: PubChem BioAssay, National Center for Advancing Translational Sciences (NCATS)
ClpP mod – qHTS Assay for Activators of ClpP. ATP-dependent Clp protease proteolytic subunit (Bacillus subtilis (strain 168)), P80244. Potency, µM (highest dose often 57.5 µM). AID 651965, 2013. purified B. subtilis ClpP, FRET peptide cleavage, 20 min. 340,000 tested, 1.9% active; active = well fitted falling curve with a large enough effect; inconclusive = small, poorly fitted or top-dose-only effect; inactive = no such curve, though single readings can be large or run the other way; also: the source files actives as falling curves though it sought activators and does not explain the sign; nearly all actives have a fitted effect of over 65% in size
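Purified B. subtilis ClpP, 10 microg/mL final in Tris/HCl pH8 with KCl, BSA, glycerol and Tween-20, cleaved an Abz/nitrotyrosine-quenched decapeptide. Fluorescence (ex 320, em 430) was read at 0 and 20 min at room temperature. Delta was normalized to 5.8 microM ADEP and DMSO/no-enzyme controls.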
B2AR arrestin – agonists driving beta-arrestin recruitment to human beta2-adrenergic receptor. P07550. beta-arrestin recruitment to beta2AR, cell-based reporter. Potency, µM (doses to about 46.1 µM), actives largely listed as activators. 330,000 tested, 0.02% active; also: nearly all actives have a fitted effect of over 65% in size
Giardia kill – kills Giardia lamblia; Giardia lamblia trophozoite viability; activity change, % at 7.66 µM, hits read low; 340,000 tested, 0.15% active; AID 540267; in the data active = activity change below about -80%; inconclusive = between about -30% and that limit;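 also: parasites exposed to compound for two days anaerobically before the ATP read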
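Trophozoite viability was measured as ATP-dependent luminescence, read 15-30 min after reagent addition. Before that, parasites at 100 cells/well were exposed to compounds for 48 h, anaerobically, at 37 deg C.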
p53 reactivation – re-activators of mutant p53 | H1299 p53-A138V BP100-luciferase reporter, luminescence, 24 h | Potency, µM (titrated, usually from 92.2 µM), most hits filed as activators | 320,000 tested, 0.063% active | AID 504706; also: nearly all actives have a fitted effect of over 45% in size
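p53-null H1299 cells stably carrying temperature-sensitive p53-A138V and a BP100-luciferase reporter were pinned with compounds (4-point, 1:5 series) and held 24 hrs at 37 deg C. Luminescence was read 10 min after detection reagent.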
uPA surface inh – cell surface uPA generation inhibition; cell surface uPA generation assay, qHTS; Potency, µM (doses to about 38.3 µM), actives largely listed as inhibitors; 330,000 tested, 0.31% active; AID 540303; active = well fitted inhibition curve with a large enough effect; inconclusive = small, poorly fitted or top-dose-only effect; inactive = no such curve, though single readings can be large or run the other way; tested in mouse RAW 264.7 cells; also: nearly all actives have a fitted effect of over 55% in size
Mito fusion act – blocks mitochondrial division or promotes mitochondrial fusion. S. cerevisiae fusion-defective mutant growth rescue, CellTiterGlo 48 h. Potency, µM (titrated, usually from 46.1 µM), actives largely listed as activators. 320,000 tested, 0.23% active. AID 485298; also: nearly all actives have a fitted effect of over 45% in size
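Temperature-sensitive fusion-defective S. cerevisiae (e.g. fzo1-1, mgm1-5) were grown with compound in YPEG medium (3% ethanol, 3% glycerol) for 48 hours at 37C. Growth rescue was measured as viability by CellTiterGlo luminescence after 10 minutes at ambient.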
Numbers stand for hits; 0 = inactive; ? = inconclusive; - = no result given. Sampled rows, rich in hits. Any-hit rate of the full collection: about 2.1%. Unless noted, calls follow the shape of the dose curve; as a rule, active = well fitted curve in the direction sought with a large enough effect; inconclusive = small, poorly fitted or top-dose-only effect, or another doubt; inactive = no such curve, though single readings can be large; an effect the other way counts as inactive or inconclusive.

SMILES | ClpP mod | B2AR arrestin | Giardia kill | p53 reactivation | uPA surface inh | Mito fusion act
COc1ccccc1NC(=O)c1ccc(COc2ccccc2OC)o1 | 0 | 0 | 0 | 0 | 0 | 0
CCCC(=O)Nc1ccc2c(c1)C(=O)N(C)C[C@@H](OC)[C@H](C)CN(Cc1ccc(-c3ccccn3)cc1)[C@@H](C)CO2 | 0 | - | - | - | - | -
O=C(C1CCCN(c2ncnc3c2nc2n3CCCCC2)C1)N1CCN(c2cccc(Cl)c2)CC1 (centres undefined) | 0 | 0 | 0 | 0 | 0 | 8.9µM
CCOc1ccc(-c2nnc(-c3ccncc3)o2)cc1 | ? | 0 | 0 | 0 | 0 | 0
Nc1c(C(=O)NCCN2CCOCC2)c2nc3ccccc3nc2n1-c1ccccc1 | 11µM | 0 | 0 | 0 | 0 | 0
C=CCn1c(SCC(=O)N2CCc3ccccc3C2)nc2sc(CC)cc2c1=O | 20µM | 0 | 0 | 0 | 0 | ?
CCCC(=NCc1ccccc1)C1=C(O)C(C(=O)OC)C(C)(C)CC1=O (centres undefined) | 0 | 0 | 0 | 0 | 0 | 0
Cc1ccc2[nH]c(=O)c3cc(C(=O)NCCCN4CCC(C)CC4)sc3c2c1 | 13µM | - | - | - | - | -
C#CCOc1ccc(/C=C2\SC(=S)N(Cc3cccnc3)C2=O)cc1 | 0 | 0 | 0 | 35µM | 0 | ?
CCOC(=O)c1nn(-c2ccc(Cl)cc2)c2nc(CC)c(C#N)c(=O)n12 | 0 | 0 | 0 | 0 | 0 | 0
COc1ccc(OCCC(=O)OCC(=O)NC(=O)NC2CCCCC2)cc1 | 20µM | 0 | 0 | 0 | 0 | 0
CCN(CC)CCCOc1cc2nc(N3CCCN(C)CC3)nc(NC3CCN(C)CC3)c2cc1OC | 0 | - | - | - | - | -
COc1ccc(S(=O)(=O)N2CCCC2)cc1C(=O)N1CCCCC1 | 0 | 0 | 0 | 0 | 0 | 0
O=C(Nc1ccccc1C(=O)O)c1ccc(NC(=O)C2CC2)cc1 | 0 | 0 | ? | 0 | 7.94µM | 0
Cc1cc(N2CCOCC2)nc2ccc(NC(=O)CCC(=O)N3CCC(C)CC3)cc12 | 28.2µM | 0 | 0 | 0 | 0 | 0
Cc1cccc(NC(=O)N2CCCC2C(=O)NCc2cccs2)c1 (centres undefined) | 17.8µM | 0 | 0 | 0 | 0 | 0
O=C(Nc1nnc(C2CC2)o1)c1ccc(S(=O)(=O)N2CCCc3ccccc32)cc1 | 0 | 0 | ? | ? | 6.3µM | 0
CCOC(=O)c1c(CN2CCCCC2)oc2ccc(O)cc12 | 28.2µM | 0 | 0 | 0 | 0 | 0
COc1ccc(NC(=O)c2nc3nc(C)cc(C(F)F)n3n2)c(C)c1 | 0 | - | - | - | - | -
CCC1=NN2C(=N)/C(=C/c3cc(C)n(Cc4ccccc4)c3C)C(=O)N=C2S1 | 25µM | 0 | 0 | 0 | 0 | 0
O=C(Nc1nnc(SCc2cc(=O)n3cc(Cl)ccc3n2)s1)c1cccc(F)c1 | 0 | - | - | - | - | -
O=C(Nc1ccc(F)cc1)c1ccc(NC(=O)C2CCCO2)cc1 (centres undefined) | 0 | 0 | 0 | 0 | 0 | 0
CC12CCC(C(=O)N3CCCc4ccccc43)(CC1=O)C2(C)C (centres undefined) | 0 | 0 | 0 | 0 | 0 | 0
Cc1nn(-c2ccc(F)cc2)c(-n2cccc2)c1C(=O)NCCCN1CCN(c2cccc(Cl)c2)CC1 | 0 | - | - | - | - | -
CC(C)c1ccc(/C=N/NC(=O)c2ccccc2Cl)cc1 | 0 | 0 | 0 | ? | 3.2µM | 0
SMILES | ClpP mod | B2AR arrestin | Giardia kill | p53 reactivation | uPA surface inh | Mito fusion act
COC(=O)c1cc(OC)c(OC)cc1NC(=O)CCCCCN1C(=O)CCC1=O | 28µM | 0 | 0 | 0 | 0 | 0
Cc1c(C(=O)OCC(=O)NCCN2C(=O)CSC2=O)oc2c1ccc1ccccc12 | 31.6µM | 0 | 0 | 0 | 0 | 0
CCS(=O)(=O)N1CCC(C(=O)Oc2ccccc2OC)CC1 | 0 | 0 | 0 | 0 | 0 | 0
O=c1c2oc3ccccc3c2n(Cc2cccc(C(F)(F)F)c2)c(=O)n1Cc1ccc2c(c1)OCO2 | 0 | - | - | - | - | -
O=C(C[n+]1cccc(Br)c1)c1ccc(F)cc1 | 0 | - | - | - | - | -
CCc1nn(-c2ccccc2)c2nc(-c3cccc(OC)c3)c3cc(OC)c(OC)cc3c12 | 0 | - | - | - | - | -
CS(=O)(=O)N(Cc1ccc(C(=O)NN=C2CCCCCC2)cc1)c1ccccc1 | 32µM | 0 | 0 | 0 | 0 | 0
Cc1cccc(CCn2c(=O)c3ccccc3n(Cc3cccc(F)c3)c2=O)c1 | 0 | - | - | - | - | -
COc1ccccc1-c1nnc(NC(=O)C(C)C)s1 | 31.6µM | 0 | 0 | 0 | 0 | 0
Cc1ccc(C(=O)c2c3ccc([N+](=O)[O-])cc3[n+]([O-])n2CCCN)cc1 | 0 | 0 | ? | ? | 0.63µM | 0
COc1ccc(Nc2nc(-c3sc(C)nc3C)cs2)cc1 | 0 | 0 | 0 | 0 | ? | 0
O=C(Nc1nc(-c2ccccn2)cs1)c1ccc(Cl)s1 | 0 | 0 | 0 | 0 | ? | 0
COc1ccccc1NC(=O)c1ccc([N+](=O)[O-])o1 | 0 | - | -96 | - | 10µM | -
CCOC(=O)C1=C(CN2CCN(c3ccccc3F)CC2)NC(=O)NC1c1ccc(OC)cc1 (centres undefined) | 0 | - | - | - | - | -
CCOc1ccc(-c2nnc(-c3ccc(OC)cc3)o2)cc1 | ? | 0 | 0 | 0 | 0 | 0
CCn1c(C)c(C)c2cc(C(=O)NCc3ccc(OC(C)C)cc3)ccc21 | 0 | - | - | - | - | -
CCOC(=O)N1CCN(c2nc(-c3ccco3)cc(C(F)(F)F)n2)CC1 | 0 | 0 | 0 | 0 | 0 | 0
CCCCOc1ccc(C(=O)NCC2(N3CCN(C)CC3)CCCCC2)cc1 | 0 | - | - | - | - | -
O=c1[nH]c2cc3c(cc2cc1CN(CCCO)Cc1nnnn1Cc1ccc(F)cc1)OCO3 | 31.6µM | 0 | 0 | 0 | 0 | 0
O=[N+]([O-])c1nn(-c2ccc3c(c2)OCCO3)n(O)c1=NCCCO | 0 | 0 | ? | ? | 0 | 0
Cn1c(C(=O)NCc2ccco2)cc2c(=O)[nH]c3ccccc3c21 | 28µM | 0 | 0 | 0 | 0 | 0
O=c1c(Cl)c(N2CCOCC2)cnn1-c1ncc(C(F)(F)F)cc1Cl | - | 0 | 0 | 0 | 0 | 0
CN(C)CCC(=O)N1C/C(=C/c2ccccc2)C(=O)/C(=C\c2ccccc2)C1 | 35.5µM | - | 0 | - | 0 | -
O=C(c1cn(Cc2ccccc2)nc1-c1ccccc1)N1CCN(c2ccccn2)CC1 | 0 | 0 | 0 | 0 | 4.5µM | 0
Nc1c(C(=O)NCc2ccccc2)c2nc3ccccc3nc2n1-c1ccc2c(c1)OCO2 | 22µM | 0 | 0 | 0 | 0 | 0
CC(C)(C)c1ccc(C(=O)C[n+]2ccccc2Cl)cc1 | 0 | - | - | - | - | -
COC(=O)c1cc2ccccc2oc1=O | 20µM | 0 | 0 | 0 | 0 | 0
COc1cccc(-c2nc(CS(=O)(=O)CC(=O)NCc3ccc(C)cc3)c(C)o2)c1 | 0 | - | - | - | - | -
CCOc1ccccc1NC(=O)CSc1nc2ccccc2c2nc(CCn3cncc3C)nn12 | 0 | - | - | - | - | -
O=c1ccc2ccc(O)c(O)c2o1 | - | - | - | - | - | 23.1µM
